Results filed as inconclusive are left out. A call without a number means that no potency is given here. The source made the active and inactive calls. The call rests on the fitted dose curve; in most records, active means well fitted cell-killing curve with a large enough effect; inconclusive means small, poorly fitted or top-dose-only effect, or effect the other way; inactive means no such curve, though single readings can be large or run the other way. Starred links: 1 amine or outer side, 2 acyl side, 3 side chain; linkers in the order of their positions; H or OH if unused. Positions of bridges follow the written chain, without caps; N, C: chain ends. Non-standard residues stand in square brackets, D forms with d. Residues, ends and D or L forms follow the SMILES beside them. Chains are numbered I, II in the order given. *: point of attachment. Actinocin(9to1) = Cc1c2oc3c(C)ccc(C(=O)[*:1])c3nc-2c(C(=O)[*:2])c(N)c1=O; NMeV = CN[CH](C(=O)O)C(C)C; Nva = CCC[C@H](N)C(=O)O; Cbz = O=C(OCc1ccccc1)*; Sar = CNCC(=O)O
Potency means the concentration at half of the fitted maximal effect.

A short description of this assay: Quantitative High-Throughput drug screen in 47 multiple myeloma cell lines against the NCATS MIPE library collection: OPM2_DSMZ cell viability assay (AID 1919872). Further: nearly all actives have a fitted effect of over 30% in size. The settings on record: OPM2 myeloma viability, CellTiter-Glo ATP luminescence, 48 h; series mostly up to 45.8 µM. From the text: PI: Beverly A. Mock Ph.D.
Laboratory of Cancer Biology and Genetics,
Center for Cancer Research, National Cancer Institute,
National Institute of Health, Bethesda, Maryland
Drug resistance and disease progression are common in multiple myeloma (MM) patients, underscoring the need for new therapeutic combinations. […] We hypothesized that effective combinations would reduce MYC expression and enhance p16 activity. […] These preclinical data identify potentially useful drug combinations for evaluation in drug-resistant MM and reveal potential mechanisms of combined drug sensitivity.
Described herein is the primary MIPE qHTS used to cherrypick compounds. Validated compounds were then further tested for potential synergistic activiy.
[1] Peat TJ, Gaikwad SM, Dubois W, Gyabaah-Kessie N, Zhang S, Gorjifard S, Phyo Z, Andres M, Hughitt VK, Simpson RM, Miller MA, Girvin AT, Taylor A, Williams D, D'Antonio N, Zhang Y, Rajagopalan A, Flietner E, Wilson K, Zhang X, Shinn P, Klumpp-Thomas C, McKnight C, Itkin Z, Chen L, Kazandijian D, Zhang J, Michalowski AM, Simmons JK, Keats J, Thomas CJ, Mock BA. Drug combinations identified by high-throughput screening promote cell cycle transition and upregulate Smad pathways in myeloma. Cancer Lett. 2023 Aug 1;568:216284. doi: 10.1016/j.canlet.2023.216284. Epub 2023 Jun 24. PMID: 37356470; PMCID: PMC10408729.
SEQUENCE No. (e.g., 1, 2, 3, etc.); […] (e.g., Cells, Incubation, Reagent, etc.); VALUE and DESCRIPTION.
1; Cells; 5 uL; white, solid bottom 1536-well Greiner assay plate.
2; Compounds; 23 nL; Kalypsis pin tool (Wako USA) equipped with a 1536-well pin head to transfer to the assay plates.
3; Incubation; 48 hours; 37C incubation.
4; Reagent;5uL; CellTiter Glo (Promega).
5; Detector; 425V; Luminescence; Viewlux PerkinElmer.
NOTES (numbers refer to Sequence numbers above)
1. The cell-based screening methods employed in this study were like those previously published. Briefly, the corresponding myeloma cell lines were screened in 1,536-well plates with 500 cells, 5-uL per well for inhibition of cell viability (assessed by measuring ATP levels with CellTiterGlo).
2. NCATS MIPE 4.0 library of approved and investigational drugs were added using the Kalypsis pin tool. Wells treated with DMSO only for 100% viability and media only wells for 0% viability were used as controls.
3. The assay plates were covered and incubated for 48 hours in a 37C, 5% CO2 incubator with controlled humidity.
4. After 48 hours, CellTilter-GloTM luminescent substrate mix (Promega) reagent was added to the assay plate and plates we incubated for 5 min at room temperature.
5. Signal was measured as median relative luminescence units on a ViewLux (PerkinElmer) multiplate reader.
[1] Heske CM, Davis MI, Baumgart JT, Wilson K, Gormally MV, Chen L, Zhang X, Ceribelli M, Duveau DY, Guha R, Ferrer M, Arnaldez FI, Ji J, Tran HL, Zhang Y, Mendoza A, Helman LJ, Thomas CJ. Matrix Screen Identifies Synergistic Combination of PARP Inhibitors and Nicotinamide Phosphoribosyltransferase (NAMPT) Inhibitors in Ewing Sarcoma. Clin Cancer Res. 2017 Dec 1;23(23):7301-7311. doi: 10.1158/1078-0432.CCR-17-1121. Epub 2017 Sep 12. PMID: 28899971; PMCID: PMC6636827.
For orientation: Cellular ATP, detected with luciferase, serves as a proxy for viable cell number.
Turning to `CC(=O)C1=C(O)C=C2Oc3c(C(C)=O)c(O)c(C)c(O)c3C2(C)C1=O` (stereo not given), the Potency result is “inactive”.

As to `COC[C@H](NC(=O)c1cnc(C)s1)C(=O)N[C@@H](COC)C(=O)N[C@@H](Cc1ccccc1)C(=O)[C@@]1(C)CO1`, the Potency is 235 nM (active).

For the molecule `C[C@H](CCC(=O)O)[C@H]1CCC2C3C[C@H](O)[C@@H]4C[C@H](O)CC[C@]4(C)C3CC[C@@]21C` (stereo not given in full), the Potency entry was “inactive”.

For the molecule `N#Cc1cc(NC(=O)Nc2nnc(-c3ccncc3)s2)ccc1-c1cn[nH]c1`, the Potency entry is “inactive”.

Turning to `COc1ccc(C=Cc2cc(OC)c(OC)c(OC)c2)cc1NC(=O)[C@H](N)CO`, the Potency is 8.3 nM (active).

As to `CC(C)NC[C@@H](C(=O)N1CCN(c2ncnc3c2[C@H](C)C[C@H]3O)CC1)c1ccc(Cl)cc1`, the Potency is 18700 nM (active).

In the case of `CC(=O)NCC(=O)N1[C@H]2CC[C@H]1c1cc(Nc3ncc(C(F)(F)F)c(NC4CCC4)n3)ccc12`, the Potency is 1480 nM (active).

Turning to `Cn1cc(-c2cnn3c(N)c(Br)c([C@H]4CCCNC4)nc23)cn1`, the Potency is 14800 nM (active).

As for `CC(=O)N[C@@H]1[C@H](O[C@@H]2c3ccc(c(Cl)c3)Oc3cc4cc(c3O[C@H]3O[C@H](CO)[C@@H](O)[C@H](O)[C@H]3NC(=O)CCCCCCCC(C)C)Oc3ccc(cc3Cl)C[C@H]3NC(=O)[C@H](N)c5ccc(O)c(c5)Oc5cc(O)cc(c5)[C@H](NC3=O)C(=O)N[C@H]4C(=O)N[C@H]3C(=O)N[C@@H]2C(=O)N[C@@H](C(=O)O)c2cc(O)cc(O[C@H]4O[C@H](CO)[C@@H](O)[C@H](O)[C@H]4O)c2-c2cc3ccc2O)O[C@H](CO)[C@@H](O)[C@@H]1O`, the Potency result was “inactive”.

As to `O=C1c2c(O)cccc2[C@@H]([C@@H]2O[C@H](CO)[C@@H](O)[C@H](O)[C@H]2O)c2cc(CO)cc(O)c21`, the Potency result was “inactive”.

Turning to `O=c1ccn([C@@H]2O[C@H](CO)[C@H](O)[C@@H]2F)c(=O)[nH]1`, the Potency result was “inactive”.

Regarding `CCC[C@@H](C=O)NC(=O)[C@H](CC(C)C)NC(=O)[C@H](CC(C)C)NC(=O)OCc1ccccc1` (Cbz-Leu-Leu-[Nva]-aldehyde), the Potency is 1660 nM (active).

Take `CNC(=O)c1cccc(-c2ccc3c(N4CCOC[C@H]4C)nc(N4CCOC[C@H]4C)nc3n2)c1`: the Potency was 105 nM (active).

With `COc1cc(OC)c(NC(=O)Nc2cc(C)on2)cc1Cl`, the Potency entry is “inactive”.

As to `C[C@H]1COc2c(N3CCN(C)CC3)c(F)cc3c(=O)c(C(=O)O)cn1c23`, the Potency result was “inactive”.

For the molecule `Cc1cncc2cccc(S(=O)(=O)N3CCCN(C(=O)CN)C[C@@H]3C)c12`, the Potency result is “inactive”.

Take `CNC(=O)Nc1ccc(-c2nc(N3CC4CCC(C3)O4)c3cnn(C4CCC5(CC4)OCCO5)c3n2)cc1`: the Potency was 20.9 nM (active).

Consider `CC1(C)CC(O)CC(C)(C)N1[O]`, for which the Potency entry was “inactive”.

Regarding `COc1cc(CCc2cc(NC(=O)c3ccc(N4C[C@@H](C)N[C@@H](C)C4)cc3)n[nH]2)cc(OC)c1`, the Potency was 13200 nM (active).

In the case of `CC(C)(O)CC[C@@H](O)[C@](C)(O)[C@H]1CC[C@@]2(O)C3=CC(=O)[C@@H]4C[C@@H](O)[C@@H](O)C[C@]4(C)[C@@H]3CC[C@]12C`, the Potency entry is “inactive”.

With `C[C@@H]1[C@H](C)CC[C@]2(C(=O)O)CC[C@]3(C)C(=CC[C@@H]4[C@@]5(C)C[C@@H](O)[C@H](O)[C@@](C)(CO)[C@H]5CC[C@]43C)[C@@H]12`, the Potency result was “inactive”.

With `COc1cc2c(cc1O)CCC1C2CC[C@@]2(C)C1CC[C@@H]2O` (stereo not given in full), the Potency is 3720 nM (active).

Turning to `CC(=O)O[C@@]12CO[C@H]1C[C@H](O)[C@@]1(C)C(=O)[C@H](O)C3=C(C)[C@@H](OC(=O)C(O)[C@@H](NC(=O)OC(C)(C)C)c4ccccc4)C[C@@](O)([C@@H](OC(=O)c4ccccc4)[C@@H]21)C3(C)C` (stereo not given in full), the Potency result was “inactive”.

In the case of `C=CCNC1=C2C[C@@H](C)C[C@H](OC)[C@@H](O)[C@@H](C)C=C(C)[C@H](OC(N)=O)[C@@H](OC)C=CC=C(C)C(=O)NC(=CC1=O)C2=O`, the Potency was 2350 nM (active).

`C[C@@H]1CC[C@@]2(OC1)OC1CC3C4CC=C5CC(O)CCC5(C)C4CCC3(C)C1[C@@H]2C` (stereo not given in full): the Potency result was “inactive”.

In the case of `O=C(O)C=Cc1ccc(Cn2ccnc2)cc1`, the Potency result is “inactive”.

As to `CCc1ccc(C(=O)Nc2cc(CN3CCN(C)CC3)cc(C(F)(F)F)c2)cc1C#Cc1cnc2ccnn2c1`, the Potency was 14800 nM (active).

Take `c1cc(CN2CCCNCCNCCCNCC2)ccc1CN1CCCNCCNCCCNCC1`: the Potency entry is “inactive”.

Take `CCC(C=C[C@@H]1OC(=O)C=C[C@H]1C)=C[C@H](C)CC=CC(C)=C[C@@H](C)C(=O)[C@@H](C)[C@H](O)[C@@H](C)CC(C)=CC(=O)O`: the Potency is 27.7 nM (active).

Turning to `O=c1[nH]c(=O)n([C@H]2C[C@@H](O)[C@@H](CO)O2)cc1C=CBr`, the Potency entry was “inactive”.

In the case of `CC1(C)O[C@@H]2C[C@H]3[C@@H]4CCC5=CC(=O)C=C[C@]5(C)[C@@H]4[C@@H](O)C[C@]3(C)[C@]2(C(=O)CO)O1`, the Potency entry is “inactive”.

As to `CN[C@@H]1C[C@H]2O[C@@](C)([C@H]1OC)n1c3ccccc3c3c4c(c5c6ccccc6n2c5c31)C(=O)N[C@H]4O`, the Potency was 1050 nM (active).

Take `Cc1c2oc3c(C)ccc(C(=O)NC4C(=O)NC(C(C)C)C(=O)N5CCCC5C(=O)N(C)CC(=O)N(C)C(C(C)C)C(=O)OC4C)c3nc-2c(C(=O)NC2C(=O)NC(C(C)C)C(=O)N3CCCC3C(=O)N(C)CC(=O)N(C)C(C(C)C)C(=O)OC2C)c(N)c1=O` (stereo not given) (I: TVP[Sar][NMeV] / II: TVP[Sar][NMeV]; ester I:1-I:C, II:1-II:C; linker I:N-II:N via Actinocin(9to1); configuration not given here): the Potency entry was “inactive”.

As to `CC(C)N(CC[C@H](c1ccccc1)c1cc(CO)ccc1O)C(C)C`, the Potency entry was “inactive”.

Take `CC(C=CC(=O)NO)=C[C@@H](C)C(=O)c1ccc(N(C)C)cc1`: the Potency is 833 nM (active).

`CC(C)(C)[C@H](NC(=O)c1ccc(N)c(Cl)c1)C(=O)N1CCC[C@@H]1C(=O)N[C@H](C#N)CC(=O)O`: the viability (% of DMSO) was 102% [at 3.51 µM] (inactive).

As to `COC(=O)[C@@H]1[C@H]2C[C@@H]3c4[nH]c5ccccc5c4CCN3C[C@@H]2CC[C@@H]1O`, the Potency entry was “inactive”.

Consider `CCc1cnn2c(NCc3ccc[n+]([O-])c3)cc(N3CCCC[C@@H]3CCO)nc12`, for which the Potency was 29.6 nM (active).

Turning to `C=C1CCC2[C@](C)(CO)C(O)CC[C@]2(C)C1CC=C1C(=O)OCC1O` (stereo not given in full), the Potency entry was “inactive”.

Turning to `C[C@H](O)[C@@H]1C(=O)N2C(C(=O)O)=C(S[C@@H]3CN[C@H](CNS(N)(=O)=O)C3)[C@@H](C)[C@@H]12`, the Potency entry was “inactive”.

For the origin of these results see PubChem BioAssay (NCATS).
